{"source": "the supplement of paper PMC6089552", "system": "A673/TR/shEF", "experiment": "cell viability (LOESS-normalised, relative to median of negative controls) (log2 ratio); higher = more viable cells (less compound effect), active = hit call of the paper (over 3 MAD below the median)", "conditions": "treatment time: 72 h", "outline": "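Doxycycline, present or absent from 24 h before compounds, was used to induce EWS-FLI1 shRNA knockdown in A673/TR/shEF Ewing sarcoma cells at 1,500 per well in 384-well plates. Cells then received library compounds at two or more concentrations, or DMSO controls, for three days. Viability was measured by CellTiter-Glo luminescence on an Envision reader, and per-plate LOESS correction, division by the negative-control median and log2 transformation followed.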", "key": {"[1]": {"conditions": "0.25 µM, library screen: screen1, EWS-FLI1 expression: high (no doxycycline)"}, "[2]": {"conditions": "0.25 µM, library screen: screen1, EWS-FLI1 expression: low (doxycycline-induced shRNA knockdown)"}, "[3]": {"conditions": "2.5 µM, library screen: screen1, EWS-FLI1 expression: high (no doxycycline)"}, "[4]": {"conditions": "2.5 µM, library screen: screen1, EWS-FLI1 expression: low (doxycycline-induced shRNA knockdown)"}, "[5]": {"conditions": "0.25 µM, library screen: screen2, EWS-FLI1 expression: high (no doxycycline)"}, "[6]": {"conditions": "0.25 µM, library screen: screen2, EWS-FLI1 expression: low (doxycycline-induced shRNA knockdown)"}, "[7]": {"conditions": "2.5 µM, library screen: screen2, EWS-FLI1 expression: high (no doxycycline)"}, "[8]": {"conditions": "2.5 µM, library screen: screen2, EWS-FLI1 expression: low (doxycycline-induced shRNA knockdown)"}}, "note": "Hit rate of the full screen: of about 3,200 compounds, about 300 (9.4%) showed activity. What follows is part of a selection rich in actives, with near analogues and random picks from the rest. A number with no mark means an inactive call."}
{"smiles": "CCC(=O)C(CC(C)N1CCOCC1)(c1ccccc1)c1ccccc1", "note": "(stereo not given)", "values": [{"measurement": "cell viability (log2)", "setting": "[1]", "result": 0.0298}, {"measurement": "cell viability (log2)", "setting": "[2]", "result": 0.011}, {"measurement": "cell viability (log2)", "setting": "[3]", "result": 0.0537}, {"measurement": "cell viability (log2)", "setting": "[4]", "result": -0.074}]}
{"smiles": "CC[C@@H](C(=O)[C@@H](C)[C@@H](O)[C@H](C)[C@@H]1O[C@@H]([C@@H](CC)C(=O)O)CC[C@@H]1C)[C@H]1OC2(C=C[C@@H](O)[C@]3(CC[C@@](C)([C@H]4CC[C@](O)(CC)[C@H](C)O4)O3)O2)[C@H](C)C[C@@H]1C", "note": "(stereo not given in full)", "values": [{"measurement": "cell viability (log2)", "setting": "[1]", "result": "-0.101 (active)"}, {"measurement": "cell viability (log2)", "setting": "[2]", "result": 0.0935}, {"measurement": "cell viability (log2)", "setting": "[3]", "result": "-0.582 (active)"}, {"measurement": "cell viability (log2)", "setting": "[4]", "result": -0.123}]}
{"smiles": "O=C(O)CF", "values": [{"measurement": "cell viability (log2)", "setting": "[1]", "result": -0.0204}, {"measurement": "cell viability (log2)", "setting": "[2]", "result": -0.0324}, {"measurement": "cell viability (log2)", "setting": "[3]", "result": 0.103}, {"measurement": "cell viability (log2)", "setting": "[4]", "result": 0.0882}]}
{"smiles": "COc1cc(CC(C)N)c(OC)cc1I", "note": "(stereo not given)", "values": [{"measurement": "cell viability (log2)", "setting": "[5]", "result": 0.14}, {"measurement": "cell viability (log2)", "setting": "[6]", "result": 0.0726}, {"measurement": "cell viability (log2)", "setting": "[7]", "result": 0.151}, {"measurement": "cell viability (log2)", "setting": "[8]", "result": 0.083}]}
{"smiles": "O=C[C@H](Cl)[C@@H](O)[C@H](O)[C@H](O)CO", "values": [{"measurement": "cell viability (log2)", "setting": "[5]", "result": 0.14}, {"measurement": "cell viability (log2)", "setting": "[6]", "result": 0.0253}, {"measurement": "cell viability (log2)", "setting": "[7]", "result": 0.0931}, {"measurement": "cell viability (log2)", "setting": "[8]", "result": 0.107}]}
{"smiles": "NCC#Cc1ccccc1", "values": [{"measurement": "cell viability (log2)", "setting": "[5]", "result": 0.139}, {"measurement": "cell viability (log2)", "setting": "[6]", "result": -0.0046}, {"measurement": "cell viability (log2)", "setting": "[7]", "result": 0.0226}, {"measurement": "cell viability (log2)", "setting": "[8]", "result": 0.0206}]}
{"smiles": "O=C1c2ccccc2C(=O)c2ccccc21", "values": [{"measurement": "cell viability (log2)", "setting": "[1]", "result": 0.0481}, {"measurement": "cell viability (log2)", "setting": "[2]", "result": 0.0868}, {"measurement": "cell viability (log2)", "setting": "[3]", "result": 0.203}, {"measurement": "cell viability (log2)", "setting": "[4]", "result": 0.0785}]}
{"smiles": "c1ccc2c(c1)[I+]c1ccccc1-2", "values": [{"measurement": "cell viability (log2)", "setting": "[5]", "result": "-1.37 (active)"}, {"measurement": "cell viability (log2)", "setting": "[6]", "result": "-0.118 (active)"}, {"measurement": "cell viability (log2)", "setting": "[7]", "result": "-1.4 (active)"}, {"measurement": "cell viability (log2)", "setting": "[8]", "result": "-0.388 (active)"}]}
{"smiles": "COc1cc2c3cc1Oc1cc(ccc1O)C[C@H]1c4c(cc(OC)c(O)c4Oc4ccc(cc4)C[C@@H]3N(C)CC2)CCN1C", "values": [{"measurement": "cell viability (log2)", "setting": "[1]", "result": 0.0853}, {"measurement": "cell viability (log2)", "setting": "[2]", "result": 0.0939}, {"measurement": "cell viability (log2)", "setting": "[3]", "result": 0.083}, {"measurement": "cell viability (log2)", "setting": "[4]", "result": 0.276}]}
{"smiles": "CC1=C2[C@H]3OC(=O)[C@@H](C)[C@@H]3CC[C@@]2(C)C=CC1=O", "values": [{"measurement": "cell viability (log2)", "setting": "[1]", "result": 0.0669}, {"measurement": "cell viability (log2)", "setting": "[2]", "result": -0.0349}, {"measurement": "cell viability (log2)", "setting": "[3]", "result": 0.0906}, {"measurement": "cell viability (log2)", "setting": "[4]", "result": 0.0161}]}
{"smiles": "CCN(CC)C(=O)N[C@H]1C=C2c3cccc4[nH]cc(c34)C[C@H]2N(C)C1", "values": [{"measurement": "cell viability (log2)", "setting": "[5]", "result": 0.144}, {"measurement": "cell viability (log2)", "setting": "[6]", "result": 0.146}, {"measurement": "cell viability (log2)", "setting": "[7]", "result": 0.172}, {"measurement": "cell viability (log2)", "setting": "[8]", "result": 0.138}]}
{"smiles": "C=C(C)[C@@H]1C2OC(=O)C1[C@]1(O)CC3O[C@]34C(=O)O[C@H]2[C@]14C.CC(C)(O)[C@@H]1C2OC(=O)C1[C@]1(O)C[C@H]3O[C@]34C(=O)O[C@H]2[C@]14C", "note": "(stereo not given in full)", "values": [{"measurement": "cell viability (log2)", "setting": "[5]", "result": 0.0987}, {"measurement": "cell viability (log2)", "setting": "[6]", "result": 0.0228}, {"measurement": "cell viability (log2)", "setting": "[7]", "result": 0.079}, {"measurement": "cell viability (log2)", "setting": "[8]", "result": 0.0567}]}
{"smiles": "O=C(O)C1C2CCC(O2)C1C(=O)O", "note": "(stereo not given)", "values": [{"measurement": "cell viability (log2)", "setting": "0.025 µM, library screen: screen1, EWS-FLI1 expression: high (no doxycycline)", "result": 0.136}, {"measurement": "cell viability (log2)", "setting": "0.025 µM, library screen: screen1, EWS-FLI1 expression: low (doxycycline-induced shRNA knockdown)", "result": 0.0328}, {"measurement": "cell viability (log2)", "setting": "[1]", "result": 0.0769}, {"measurement": "cell viability (log2)", "setting": "[2]", "result": 0.0235}, {"measurement": "cell viability (log2)", "setting": "[5]", "result": 0.267}, {"measurement": "cell viability (log2)", "setting": "[6]", "result": 0.0812}, {"measurement": "cell viability (log2)", "setting": "[3]", "result": "-0.431 (active)"}, {"measurement": "cell viability (log2)", "setting": "[4]", "result": "-2.19 (active)"}, {"measurement": "cell viability (log2)", "setting": "[7]", "result": 0.105}, {"measurement": "cell viability (log2)", "setting": "[8]", "result": -0.0306}, {"measurement": "cell viability (log2)", "setting": "25 µM, library screen: screen1, EWS-FLI1 expression: high (no doxycycline)", "result": "-0.369 (active)"}, {"measurement": "cell viability (log2)", "setting": "25 µM, library screen: screen1, EWS-FLI1 expression: low (doxycycline-induced shRNA knockdown)", "result": "-2.13 (active)"}]}
{"smiles": "O=C(O)[C@@H]1CCN1", "values": [{"measurement": "cell viability (log2)", "setting": "[5]", "result": 0.101}, {"measurement": "cell viability (log2)", "setting": "[6]", "result": 0.092}, {"measurement": "cell viability (log2)", "setting": "[7]", "result": 0.0671}, {"measurement": "cell viability (log2)", "setting": "[8]", "result": 0.0609}]}
{"smiles": "COc1ccc(CN2CCN(Cc3cccc(F)c3)CC2)cc1", "values": [{"measurement": "cell viability (log2)", "setting": "[1]", "result": 0.0679}, {"measurement": "cell viability (log2)", "setting": "[2]", "result": 0.104}, {"measurement": "cell viability (log2)", "setting": "[3]", "result": 0.124}, {"measurement": "cell viability (log2)", "setting": "[4]", "result": 0.0696}]}
{"smiles": "Nc1ncnc2c1ncn2[C@@H]1O[C@@H]2COP(O)(=S)O[C@H]2[C@H]1O", "note": "(stereo not given in full)", "values": [{"measurement": "cell viability (log2)", "setting": "[5]", "result": 0.205}, {"measurement": "cell viability (log2)", "setting": "[6]", "result": 0.149}, {"measurement": "cell viability (log2)", "setting": "[7]", "result": 0.079}, {"measurement": "cell viability (log2)", "setting": "[8]", "result": 0.148}]}
{"smiles": "CSc1nc(NC(C)C)nc(NC(C)C)n1", "values": [{"measurement": "cell viability (log2)", "setting": "[1]", "result": 0.0904}, {"measurement": "cell viability (log2)", "setting": "[2]", "result": -0.0688}, {"measurement": "cell viability (log2)", "setting": "[3]", "result": 0.0234}, {"measurement": "cell viability (log2)", "setting": "[4]", "result": 0.0938}]}
{"smiles": "CNC(=O)O/N=C(\\C)SC", "values": [{"measurement": "cell viability (log2)", "setting": "[1]", "result": 0.0466}, {"measurement": "cell viability (log2)", "setting": "[2]", "result": 0.0661}, {"measurement": "cell viability (log2)", "setting": "[3]", "result": 0.0904}, {"measurement": "cell viability (log2)", "setting": "[4]", "result": 0.143}]}
{"smiles": "O=C1C=C2C(=CCOC2O)O1", "note": "(stereo not given)", "values": [{"measurement": "cell viability (log2)", "setting": "[1]", "result": "-0.259 (active)"}, {"measurement": "cell viability (log2)", "setting": "[2]", "result": 0.05}, {"measurement": "cell viability (log2)", "setting": "[3]", "result": "-2.95 (active)"}, {"measurement": "cell viability (log2)", "setting": "[4]", "result": "-0.992 (active)"}]}
{"smiles": "C=CCN1CC[C@@]2(C)c3cc(O)ccc3CC1[C@@H]2C", "values": [{"measurement": "cell viability (log2)", "setting": "[5]", "result": 0.194}, {"measurement": "cell viability (log2)", "setting": "[6]", "result": 0.135}, {"measurement": "cell viability (log2)", "setting": "[7]", "result": 0.028}, {"measurement": "cell viability (log2)", "setting": "[8]", "result": 0.047}]}
{"smiles": "N#C[C@H](O[C@@H]1O[C@H](CO[C@@H]2O[C@H](CO)[C@@H](O)[C@H](O)[C@H]2O)[C@@H](O)[C@H](O)[C@H]1O)c1ccccc1", "values": [{"measurement": "cell viability (log2)", "setting": "0.025 µM, library screen: screen2, EWS-FLI1 expression: high (no doxycycline)", "result": 0.166}, {"measurement": "cell viability (log2)", "setting": "0.025 µM, library screen: screen2, EWS-FLI1 expression: low (doxycycline-induced shRNA knockdown)", "result": 0.0523}, {"measurement": "cell viability (log2)", "setting": "[1]", "result": 0.122}, {"measurement": "cell viability (log2)", "setting": "[2]", "result": -0.00438}, {"measurement": "cell viability (log2)", "setting": "[5]", "result": 0.174}, {"measurement": "cell viability (log2)", "setting": "[6]", "result": 0.00657}, {"measurement": "cell viability (log2)", "setting": "[3]", "result": 0.113}, {"measurement": "cell viability (log2)", "setting": "[4]", "result": 0.0319}, {"measurement": "cell viability (log2)", "setting": "[7]", "result": 0.1}, {"measurement": "cell viability (log2)", "setting": "[8]", "result": 0.0264}, {"measurement": "cell viability (log2)", "setting": "25 µM, library screen: screen2, EWS-FLI1 expression: high (no doxycycline)", "result": 0.202}, {"measurement": "cell viability (log2)", "setting": "25 µM, library screen: screen2, EWS-FLI1 expression: low (doxycycline-induced shRNA knockdown)", "result": 0.0554}]}
